Bioassay records as filed in PubChem.
Neddylation inh = inhibitors of cullin neddylation, primary screen, biochemical, TR-FRET, uHTS, NAE and Ubc12 | NEDD8-conjugating enzyme Ubc12 (Homo sapiens) + NEDD8-activating enzyme E1 regulatory … | AID 651699, 2012 | 360,000 tested, 0.58% active | inhibition, % at 25 µM; in the data active = inhibition above about 36%
SUMO1-SIM PPI = modulators of SUMO1 protein-protein interactions, primary screen, biochemical, uHTS. 360,000 tested, 0.33% active. SUMO1 binding to a labelled peptide, TR-FRET, 1 h. inhibition, % at 20 µM. Small ubiquitin-related modifier 1 (Homo sapiens), P63165; in the data active = inhibition above about 37%
ATG4B inh = ATG4B protease inhibitors, primary screen, biochemical, fluorescence, uHTS; ATG4B cleavage of LC3-PLA2, NBD-HPC fluorescence, 1 h; inhibition, % at 8.33 µM; 340,000 tested, 0.51% active; AID 504462, 2011; in the data active = inhibition above about 40%
Rin1 Abl inh = inhibitors of Rin1-Abl protein binding, primary screen, biochemical, TR-FRET; Tyrosine-protein kinase ABL1 (Homo sapiens) + Ras and Rab interactor 1 (Homo sapiens), …; inhibition, % at 7.35 µM; 360,000 tested, 0.4% active; in the data active = inhibition above about 5%, passing the limit was not always enough
Target sequence (P00519 whole entry, looked up): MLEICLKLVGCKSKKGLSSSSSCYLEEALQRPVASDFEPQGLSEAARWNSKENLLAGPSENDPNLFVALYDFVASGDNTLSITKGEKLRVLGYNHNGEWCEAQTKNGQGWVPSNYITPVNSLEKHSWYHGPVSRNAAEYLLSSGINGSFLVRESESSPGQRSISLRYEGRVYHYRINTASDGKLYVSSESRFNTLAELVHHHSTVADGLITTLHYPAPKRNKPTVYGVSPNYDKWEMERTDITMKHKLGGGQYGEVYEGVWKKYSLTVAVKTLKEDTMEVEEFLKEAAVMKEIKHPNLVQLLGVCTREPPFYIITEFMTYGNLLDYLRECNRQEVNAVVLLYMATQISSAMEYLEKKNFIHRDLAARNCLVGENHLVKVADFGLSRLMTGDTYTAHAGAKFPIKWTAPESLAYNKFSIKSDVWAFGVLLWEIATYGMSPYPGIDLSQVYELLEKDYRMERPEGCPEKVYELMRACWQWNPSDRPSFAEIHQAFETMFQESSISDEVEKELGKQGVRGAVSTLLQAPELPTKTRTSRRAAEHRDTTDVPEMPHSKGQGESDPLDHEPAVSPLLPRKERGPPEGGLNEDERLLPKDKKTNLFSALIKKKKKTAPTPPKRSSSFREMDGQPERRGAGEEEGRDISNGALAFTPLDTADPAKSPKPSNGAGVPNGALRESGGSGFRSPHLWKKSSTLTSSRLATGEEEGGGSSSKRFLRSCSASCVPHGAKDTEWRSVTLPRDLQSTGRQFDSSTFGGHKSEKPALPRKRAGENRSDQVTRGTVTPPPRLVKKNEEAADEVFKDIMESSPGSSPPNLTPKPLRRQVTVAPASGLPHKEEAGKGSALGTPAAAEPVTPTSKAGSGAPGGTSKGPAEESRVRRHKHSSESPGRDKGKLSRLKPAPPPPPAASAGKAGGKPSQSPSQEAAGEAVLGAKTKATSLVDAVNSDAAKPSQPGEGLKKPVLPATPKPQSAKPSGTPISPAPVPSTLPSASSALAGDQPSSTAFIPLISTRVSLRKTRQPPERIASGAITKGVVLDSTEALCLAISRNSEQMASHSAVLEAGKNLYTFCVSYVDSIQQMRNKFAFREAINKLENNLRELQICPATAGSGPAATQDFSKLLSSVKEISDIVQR
Target sequence (Q13671 whole entry, looked up): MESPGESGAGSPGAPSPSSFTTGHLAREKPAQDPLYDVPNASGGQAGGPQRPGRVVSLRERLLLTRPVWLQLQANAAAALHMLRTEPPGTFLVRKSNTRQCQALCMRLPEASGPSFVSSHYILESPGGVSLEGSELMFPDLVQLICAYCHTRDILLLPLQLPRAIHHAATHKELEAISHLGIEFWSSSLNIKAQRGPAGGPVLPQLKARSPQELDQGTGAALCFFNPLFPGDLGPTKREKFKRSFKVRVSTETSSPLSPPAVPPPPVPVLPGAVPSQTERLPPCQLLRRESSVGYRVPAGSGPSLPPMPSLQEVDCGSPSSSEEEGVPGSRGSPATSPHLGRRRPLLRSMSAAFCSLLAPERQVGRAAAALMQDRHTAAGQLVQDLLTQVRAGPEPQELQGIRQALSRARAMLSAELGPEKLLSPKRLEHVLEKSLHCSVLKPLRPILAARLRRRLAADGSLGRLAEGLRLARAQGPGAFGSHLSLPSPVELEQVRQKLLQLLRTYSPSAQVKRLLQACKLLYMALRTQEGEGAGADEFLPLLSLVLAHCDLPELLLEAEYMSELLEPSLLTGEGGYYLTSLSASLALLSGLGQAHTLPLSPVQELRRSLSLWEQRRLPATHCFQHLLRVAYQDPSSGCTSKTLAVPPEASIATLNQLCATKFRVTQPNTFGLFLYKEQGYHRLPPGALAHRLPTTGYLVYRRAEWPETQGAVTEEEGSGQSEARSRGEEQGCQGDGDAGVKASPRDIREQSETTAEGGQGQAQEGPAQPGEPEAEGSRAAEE
Rin1 Abl conf = Rin1-Abl binding inhibitor retest, confirmation, biochemical, TR-FRET; purified proteins; AID 602124, 2011; inhibition, % at 7.35 µM; 1,300 tested, 49% active; shares compounds with Rin1 Abl inh
GFP quencher = GFP fluorescence inhibitors and quenchers, artefact control for Rin1-Abl interaction inhibitor project, biochemical; shares compounds with Rin1 Abl inh; inhibitors/quenchers counterscreen; inhibition, % at 6.75 µM; 1,300 tested, 8.5% active; AID 602125, 2011;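 also: ABL1-eGFP fusion protein alone without its partner RIN1-SBP; 0% = protein with vehicle and 100% = wells lacking protein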
GFP quench dose = GFP fluorescence inhibitors and quenchers, dose response, artefact control for Rin1-Abl interaction inhibitor project, biochemical; shares compounds with Rin1 Abl inh; GFP fluorescence interference/quenching counterscreen; 230 tested, under 10 active; IC50, µM; call rule not given here;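 also: ABL1-eGFP fusion protein alone without its RIN1 binding partner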
Starred values were filed as active, the others as inactive; x = no result shown. Compounds with a hit are over-represented: about 1.7% of the library has one in this group of screens. Rule as the data show it, unless noted: active = inhibition above about 6.5%; inactive = the rest.

SMILES	Neddylation inh	SUMO1-SIM PPI	ATG4B inh	Rin1 Abl inh	Rin1 Abl conf	GFP quencher	others
COc1cccc(C(c2c(C)[nH]n(-c3ccccc3)c2=O)c2c(C)[nH]n(-c3ccccc3)c2=O)c1OC	3.8	7.8	-8.2	6.4*	0.1	-1.8
Cc1cc(=O)n(C2CCS(=O)(=O)C2)[nH]1 (centres undefined)	-3.1	0.3	7.1	11.7*	0.2	-0.9
COC(=O)[C@H](CCSC)NC(=O)Cn1cc(C)c(=O)[nH]c1=O	9.3	-3.4	x	-4.1	x	x
O=C(Nc1ccc(N2CCN(C(=O)c3ccc(Cl)cc3)CC2)cc1)c1cccnc1	-6.2	1.5	-9.7	-6.7	x	x
CC(=O)Nc1cccc(C(=O)Nc2ccccc2C(=O)O)c1	5.3	-0.4	-3.5	17.5*	-2.2	0.3
CCOC(=O)CCCCC(=O)c1[nH]c(=O)[nH]c1Cn1ccnc1	-1.6	1.1	6.0	28.1*	29.5*	-0.5	GFP quench dose=>67.5
CCCOc1ccc(/C=N/Nc2cc(N3CCOCC3)ncn2)c(O)c1	6.4	3.5	-1.8	-0.7	x	x
Cc1ccc(NC(=O)C2(C)CCN2C(=O)Cc2cc(F)ccc2F)cc1 (centres undefined)	4.9	6.1	x	-1.3	x	x
O=C(NN=c1c(=O)c2ccccc2c1=O)c1ccccc1	-15.3	19.8	-13.3	23.4*	29.4*	-0.1	GFP quench dose=>67.6
CCOC(=O)C1CCCN(CC(O)COCc2ccc3c(c2)OCO3)C1 (centres undefined)	2.1	-3.4	7.7	6.4*	-1.0	-0.3
CC(C)CN1C(=O)NC(NS(=O)(=O)c2ccc(N)cc2)(C(F)(F)F)C1=O (centres undefined)	0.0	0.1	1.1	6.7*	-0.1	0.1
O=C(O)CC(CCc1ccccc1)OC1OC(CO)C(O)C(O)C1O (centres undefined)	30.4	4.5	-3.8	30.2*	25.7*	3.3	GFP quench dose=>67.5
O=C1CN(C(=O)c2ccccc2)c2ccccc2N1	1.1	11.2	2.6	-3.1	x	x
CC(C)NC(=O)C1(C)CN(S(C)(=O)=O)CC(=O)N1Cc1cccs1 (centres undefined)	-6.8	-1.9	x	x	x	x
Cc1c(C(=O)O)cccc1-c1ccc(/C=N/n2cnnc2)o1	-6.1	-6.1	-7.3	-0.3	x	x
Cc1cccc(N(Cc2ccccc2)C(=O)c2ccc(S(C)(=O)=O)cc2)c1	-4.8	-1.1	7.0	8.3*	-1.9	1.6
O=C(COc1ccccc1C(=O)N/N=C\c1ccc(O)c(O)c1)N/N=C/c1ccc(O)c(O)c1	7.2	20.9	26.2	27.9*	38.1*	11.6*
O=C(Nc1ccc(O)c2c(=O)cc(-c3ccccc3Cl)oc12)c1ccc(Cl)c(Cl)c1	2.7	2.7	6.2	5.9	x	x
Cc1c(NC(=O)c2ccc(N(C)S(=O)(=O)c3ccccc3)cc2)c(=O)n(-c2ccccc2)n1C	-6.6	0.9	-9.6	9.8*	0.8	-1.9
O=C(c1ccc(Cl)c(Cl)c1)N1CCC(=O)N(C(COCc2ccccc2)Cc2ccccc2)CC1 (centres undefined)	-3.3	10.0	2.1	9.5*	14.6*	0.0
COc1ccc(C(c2oc(CO)cc(=O)c2O)c2oc(CO)cc(=O)c2O)cc1	0.3	-0.5	3.7	16.5*	10.6*	2.5
NC(=O)C1CCN(c2nc(-c3ccc(Br)cc3)cs2)CC1	1.6	-10.1	36.0	-0.5	x	x
O=C(Nc1ccccc1)c1ccccc1NS(=O)(=O)c1ccc(Cl)s1	10.9	5.8	5.8	-5.2	x	x
NC(=S)NN=Cc1cc(-c2cccc(N)c2)ccn1	-40.8	-18.2	x	11.0*	13.8*	5.0
COc1cc(/C=C2\SC(=S)N(NC(=O)c3cccnc3)C2=O)ccc1O	-61.7	-8.0	4.0	-5.5	x	x
SMILES	Neddylation inh	SUMO1-SIM PPI	ATG4B inh	Rin1 Abl inh	Rin1 Abl conf	GFP quencher	others
C#CCOCCOCCOCCNc1nc(N2CCN(C(=O)[C@H]([C@@H](C)CC)n3cc([C@@H](N)Cc4ccc(O)cc4)nn3)CC2)nc(N2CCN(C(=O)[C@H](Cc3ccc(O)cc3)n3cc([C@@H](N)CC(C)C)nn3)CC2)n1	-14.2	-30.0	-17.9	7.9	x	x
CCOc1ccc(CCNC(=O)CN2C(=O)CCSc3ccccc32)cc1	-1.6	0.2	-1.6	10.6*	1.4	0.4
COc1ccc(S(=O)(=O)Nc2c(C(=O)O)[nH]c3ccc(OC)cc23)cc1	x	-3.5	-2.3	0.7	x	x
COCOc1cccc(CN2CCC2(C)C(=O)Nc2ccc(OC)c(OC)c2)c1 (centres undefined)	-0.6	1.9	x	3.3	x	x
O=C(c1ccc(Cl)c(Cl)c1)N1CCC(=O)N([C@H](COCc2ccccc2)Cc2ccccc2)CC1	3.5	-1.7	x	x	x	x
CCOc1c(Cl)cc(C(=O)Nc2ccccc2C(=O)O)cc1Cl	14.1	20.8	12.4	13.1*	19.0*	1.0	GFP quench dose=>67.5
CC(C)(C)c1ccc(OCc2ccc(C(=O)N/N=C/c3ccc(O)c(O)c3)cc2)cc1	15.1	5.3	6.0	8.2*	8.8*	1.8
COc1ccc(CCCc2nnc(SCC(=O)Nc3cc(C)c(C)cc3Br)o2)cc1	1.8	1.3	9.2	-3.3	x	x
COC(=O)c1ccc(CSc2nnc(-c3ccncc3)o2)o1	0.7	6.6	0.2	19.4*	38.7*	-1.4	GFP quench dose=>67.5
COc1ccc(-n2c(NC(=O)c3ccco3)c(C#N)c3nc4ccccc4nc32)cc1	x	33.5	17.9	19.3*	5.6	2.8
O=C1C(=O)c2cccnc2-c2ncccc21	-35.7	39.1	x	50.3*	48.7*	0.8	GFP quench dose=>67.5
COc1ccc(-c2cc(C(=O)OCC(=O)NC3CC3)c3ccccc3n2)cc1	56.4*	-33.5	-13.1	2.2	x	x
O=C(Nc1nnc([C@@H]2O[C@H](CO)[C@@H](O)[C@H]2O)s1)Nc1ccccc1C(F)(F)F	-3.2	3.8	x	2.5	x	x
O=C(CSc1nc2ccccc2c(=O)[nH]1)Nc1ccc(S(=O)(=O)N2CCCC2)cc1	0.3	13.0	-2.9	8.9*	5.4	2.1
COc1ccc(C(=O)Nc2ccccc2C(=O)O)cc1Cl	13.0	5.7	2.3	0.8	x	x
CC(C)(C)c1[nH]nc2c1C(c1cccnc1)C(C#N)=C(N)O2 (centres undefined)	2.0	-2.7	4.6	2.4	x	x
NC(N)=NCCCS(=O)(=O)Nc1ccc(Nc2c3ccccc3nc3cc([N+](=O)[O-])ccc23)cc1	-23.8	26.2	6.5	-0.6	x	x
O=C(CSc1nc2ccccc2s1)NC1CCCc2ccccc21 (centres undefined)	8.6	2.0	28.8	7.5*	-0.7	1.2
